Calls of active or inactive are those of the source. How the source made its calls: active means hit-call score of the fitted dose curve at least 0.9, where 1 is the maximum; inactive means score below 0.9.
What was measured:
Conditions in all cases: mRNA level, 48 h; actives raise or lower the signal
CYP2E1 (gene 1571) = test: LTEA_HepaRG_CYP2E1: Life Technologies and Expression Analysis (LTEA) Assay for CYP2E1 using HepaRG (AID 2283485)
Method in brief: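 HepaRG cells, plated 48 h, then exposed 48 h in serum-free induction medium to eight half-log concentrations from 100 uM in 0.5% DMSO, duplicate. CYP2E1 mRNA by qRT-PCR, normalized to ACTB/GAPDH/POLR2A; bidirectional fit versus DMSO.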

CYP4A11 (gene 1579) = test: LTEA_HepaRG_CYP4A11: Life Technologies and Expression Analysis (LTEA) Assay for CYP4A11 using HepaRG (AID 2283486)
Method in brief: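 Human hepatic HepaRG cultures receive duplicate 48 h exposures across a concentration-response series topping at 100 uM. Expression changes in CYP4A11 are measured by qRT-PCR relative to DMSO controls.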

[1] = read-out: Cytochrome P450 3A4 (Homo sapiens) (UniProt P08684); test: LTEA_HepaRG_CYP3A4: Life Technologies and Expression Analysis (LTEA) Assay for CYP3A4 using HepaRG (AID 2283487)
Method in brief: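 Differentiated HepaRG cells, plated 48 h, then dosed 48 h in serum-free induction medium with 0.5% DMSO, 8 half-log concentrations up to 100 uM, duplicate. CYP3A4 mRNA by qRT-PCR, normalized to ACTB/GAPDH/POLR2A; bidirectional fit versus DMSO.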

[2] = read-out: DNA damage-inducible transcript 3 (DDIT3), DDIT3 (gene 1649); test: LTEA_HepaRG_DDIT3: Life Technologies and Expression Analysis (LTEA) Assay for DNA damage-inducible transcript 3 (DDIT3) using HepaRG (AID 2283488)
Method in brief: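 HepaRG cells, 48 h after plating, exposed 48 h in serum-free induction medium to 8 half-log concentrations up to 100 uM in 0.5% DMSO, in duplicate. DDIT3 mRNA measured by TaqMan qRT-PCR, normalized to ACTB, GAPDH and POLR2A. Fitted bidirectionally against DMSO.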

[3] = read-out: Pro-epidermal growth factor (Homo sapiens) (UniProt P01133); test: LTEA_HepaRG_EGF: Life Technologies and Expression Analysis (LTEA) Assay for Epidermal growth factor (EGF) using HepaRG (AID 2283489)
Method in brief: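 Concentration-response mRNA assay: HepaRG cells dosed 48 h (max 100 uM, 0.5% DMSO), EGF measured by qRT-PCR and normalized to ACTB/GAPDH/POLR2A.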

[4] = read-out: Early growth response protein 1 (EGR1) transcription factor, EGR1 (gene 1958); test: LTEA_HepaRG_EGR1: Life Technologies and Expression Analysis (LTEA) Assay for Early growth response protein 1 (EGR1) transcription factor using HepaRG (AID 2283490)
Method in brief: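 Differentiated HepaRG cells in serum-free induction medium exposed 48 hours, duplicate, to 8 half-log concentrations up to 100 uM in 0.5% DMSO. EGR1 mRNA measured by TaqMan qRT-PCR, normalized to ACTB, GAPDH, POLR2A; bidirectional fit versus DMSO.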

[5] = read-out: Cytochrome P450 3A7 (Homo sapiens) (UniProt P24462); test: LTEA_HepaRG_CYP3A7: Life Technologies and Expression Analysis (LTEA) Assay for CYP3A7 using HepaRG (AID 2283492)
Method in brief: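 qRT-PCR of CYP3A7 in HepaRG lysates after 48 h treatment; concentration-response (8 points, max 100 uM) analysed bidirectionally relative to 0.5% DMSO controls.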

CYP3A5 (gene 1577) = test: LTEA_HepaRG_CYP3A5: Life Technologies and Expression Analysis (LTEA) Assay for CYP3A5 using HepaRG (AID 2283493)
Method in brief: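 HepaRG cells, plated 48 h then in serum-free induction medium, dosed in duplicate for 48 h with eight half-log concentrations up to 100 uM in 0.5% DMSO. Gene mRNA by Fluidigm TaqMan qRT-PCR, normalized to ACTB, GAPDH, POLR2A.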

[6] = read-out: Fatty Acid-Binding Protein 1 (FABP1), FABP1 (gene 2168); test: LTEA_HepaRG_FABP1: Life Technologies and Expression Analysis (LTEA) Assay for Fatty Acid-Binding Protein 1 (FABP1) using HepaRG (AID 2283494)
Method in brief: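 Differentiated human HepaRG cells exposed 48 h in serum-free induction medium to eight half-log concentrations up to 100 uM (0.5% DMSO), duplicate. FABP1 mRNA by qRT-PCR, normalised to ACTB, GAPDH, POLR2A; bidirectional fitting against DMSO.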

[7] = read-out: Cytochrome P450 4A22 (Homo sapiens) (UniProt Q5TCH4); test: LTEA_HepaRG_CYP4A22: Life Technologies and Expression Analysis (LTEA) Assay for Cytochrome P450 4A22 (CYP4A22) using HepaRG (AID 2283495)
Method in brief: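 Concentration-response (8 points, max 100 uM, 0.5% DMSO) in human HepaRG liver cells after 48 h exposure. CYP4A22 mRNA by TaqMan qRT-PCR with housekeeping-gene normalization.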

[8] = read-out: Cytochrome P450 7A1 (Homo sapiens) (UniProt P22680); test: LTEA_HepaRG_CYP7A1: Life Technologies and Expression Analysis (LTEA) Assay for Cytochrome P450 7A1 (CYP7A1) using HepaRG (AID 2283496)
Method in brief: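 HepaRG cells plated 48 h, then switched to serum-free induction medium and exposed in duplicate for 48 h to 8-point half-log series from 100 uM in 0.5% DMSO. CYP7A1 mRNA by qRT-PCR (TaqMan), normalized to ACTB/GAPDH/POLR2A; bidirectional fit versus DMSO.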

[9] = read-out: Glutathione S-Transferase (GSTA2), GSTA2 (gene 2939); test: LTEA_HepaRG_GSTA2: Life Technologies and Expression Analysis (LTEA) Assay for Glutathione S-Transferase (GSTA2) using HepaRG (AID 2283497)
Method in brief: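 Differentiated human HepaRG cells were exposed in duplicate for 48 h in serum-free induction medium, 8 points from 100 uM top in half-log steps, 0.5% DMSO. GSTA2 mRNA was measured by TaqMan qRT-PCR, normalized to ACTB, GAPDH and POLR2A; bidirectional fit versus DMSO.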

[10] = read-out: Glutamate-cysteine ligase catalytic (GCLC), GCLC (gene 2729); test: LTEA_HepaRG_GCLC: Life Technologies and Expression Analysis (LTEA) Assay for Glutamate-cysteine ligase catalytic (GCLC) using HepaRG (AID 2283498)
Method in brief: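 Differentiated HepaRG cells exposed 48 h in serum-free induction medium, eight-point half-log series topping at 100 uM in 0.5% DMSO, duplicates. GCLC mRNA by qRT-PCR normalized to ACTB, GAPDH and POLR2A, fitted bidirectionally versus DMSO.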

[11] = read-out: growth arrest and DNA damage 45 (GADD45G), GADD45G (gene 10912); test: LTEA_HepaRG_GADD45G: Life Technologies and Expression Analysis (LTEA) Assay for growth arrest and DNA damage 45 (GADD45G) using HepaRG (AID 2283499)
Method in brief: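 Concentration-response in HepaRG: 48 h dosing, 0.5% DMSO, highest level 100 uM. GADD45G expression by qRT-PCR, normalised to endogenous controls; bidirectional fit to DMSO.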

[12] = read-out: Glutamate-cysteine ligase regulatory (GCLM), GCLM (gene 2730); test: LTEA_HepaRG_GCLM: Life Technologies and Expression Analysis (LTEA) Assay for Glutamate-cysteine ligase regulatory (GCLM) using HepaRG (AID 2283500)
Method in brief: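 Differentiated HepaRG cells exposed 48 h in serum-free induction medium to eight half-log concentrations up to 100 uM (0.5% DMSO). GCLM mRNA by TaqMan qRT-PCR, normalized to ACTB, GAPDH and POLR2A; bidirectional fit versus DMSO.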

[13] = read-out: Glutathione S-transferase M3 (GSTM3), GSTM3 (gene 2947); test: LTEA_HepaRG_GSTM3: Life Technologies and Expression Analysis (LTEA) Assay for Glutathione S-transferase M3 (GSTM3) using HepaRG (AID 2283501)
Method in brief: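 Expression of GSTM3 is determined by qRT-PCR in human liver HepaRG cells treated 48 h with an 8-point half-log range from 100 uM in 0.5% DMSO.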

[14] = read-out: Heat shock 70 kDa protein 1 (HSPA1A), gene 3303; test: LTEA_HepaRG_HSPA1A: Life Technologies and Expression Analysis (LTEA) Assay for Heat shock 70 kDa protein 1 (HSPA1A) using HepaRG (AID 2283502)
Method in brief: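 Human HepaRG cells in serum-free induction medium were exposed in duplicate for 48 h to 8 half-log concentrations, highest 100 uM, in 0.5% DMSO. HSPA1A mRNA read by TaqMan qRT-PCR, normalized to ACTB, GAPDH, POLR2A, fitted bidirectionally against DMSO.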

[15] = read-out: Hypoxia-inducible factor 1-alpha (Homo sapiens) (UniProt Q16665); test: LTEA_HepaRG_HIF1A: Life Technologies and Expression Analysis (LTEA) Assay for Hypoxia-inducible factor 1 (HIF1A) Trancription factor using HepaRG (AID 2283503)
Method in brief: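 Differentiated HepaRG cells in serum-free induction medium exposed 48 h, in duplicate, to 8-point half-log series from 100 uM in 0.5% DMSO. HIF1A mRNA measured by TaqMan qRT-PCR, normalized to ACTB/GAPDH/POLR2A, fitted bidirectionally versus DMSO.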

[16] = read-out: 3-Hydroxy-3-Methylglutaryl-CoA Synthase 2 (HMGCS2), HMGCS2 (gene 3158); test: LTEA_HepaRG_HMGCS2: Life Technologies and Expression Analysis (LTEA) Assay for 3-Hydroxy-3-Methylglutaryl-CoA Synthase 2 (HMGCS2) using HepaRG (AID 2283504)
Method in brief: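 This steatosis marker was read as HMGCS2 mRNA change in HepaRG cells treated 48 h with up to 100 uM chemical. Normalisation used housekeeping genes; activity in either direction was fitted relative to 0.5% DMSO vehicle.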

[17] = read-out: Ezrin (EZR), EZR (gene 7430); test: LTEA_HepaRG_EZR: Life Technologies and Expression Analysis (LTEA) Assay for Ezrin (EZR) using HepaRG (AID 2283491)
Method in brief: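 EZR transcript levels came from Fluidigm qRT-PCR and were normalized to three housekeeping genes after 48 h chemical exposure of HepaRG cells. Dosing used an 8-point half-log series with a 100 uM top concentration in 0.5% DMSO, tested in duplicate; both directions were fitted versus vehicle.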

Measured: AC50

Hypoxia-inducible factor 1-alpha (Homo sapiens), sequence (Q16665 whole entry, looked up): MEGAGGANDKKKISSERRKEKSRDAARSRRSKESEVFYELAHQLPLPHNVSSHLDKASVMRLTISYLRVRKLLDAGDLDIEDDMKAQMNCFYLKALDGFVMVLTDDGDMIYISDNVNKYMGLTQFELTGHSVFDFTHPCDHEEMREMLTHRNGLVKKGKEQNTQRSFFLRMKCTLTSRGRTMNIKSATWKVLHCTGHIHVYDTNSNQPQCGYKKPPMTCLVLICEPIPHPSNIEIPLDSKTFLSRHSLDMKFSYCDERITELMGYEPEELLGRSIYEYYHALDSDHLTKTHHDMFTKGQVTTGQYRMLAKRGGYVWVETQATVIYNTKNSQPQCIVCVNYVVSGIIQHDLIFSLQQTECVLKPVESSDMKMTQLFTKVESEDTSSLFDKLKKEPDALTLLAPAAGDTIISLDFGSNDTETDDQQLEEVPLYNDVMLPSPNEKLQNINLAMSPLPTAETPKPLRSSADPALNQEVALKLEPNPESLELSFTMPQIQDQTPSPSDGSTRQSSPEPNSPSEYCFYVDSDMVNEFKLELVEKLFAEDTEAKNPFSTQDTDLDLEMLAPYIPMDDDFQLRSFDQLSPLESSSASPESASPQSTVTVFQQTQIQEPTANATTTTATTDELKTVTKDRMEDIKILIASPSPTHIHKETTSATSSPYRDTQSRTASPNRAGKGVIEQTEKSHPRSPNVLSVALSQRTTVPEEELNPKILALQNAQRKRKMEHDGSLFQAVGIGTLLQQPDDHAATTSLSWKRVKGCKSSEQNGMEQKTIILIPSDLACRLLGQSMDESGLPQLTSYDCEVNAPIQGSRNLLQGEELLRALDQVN
Cytochrome P450 3A4 (Homo sapiens), sequence (P08684 whole entry, looked up): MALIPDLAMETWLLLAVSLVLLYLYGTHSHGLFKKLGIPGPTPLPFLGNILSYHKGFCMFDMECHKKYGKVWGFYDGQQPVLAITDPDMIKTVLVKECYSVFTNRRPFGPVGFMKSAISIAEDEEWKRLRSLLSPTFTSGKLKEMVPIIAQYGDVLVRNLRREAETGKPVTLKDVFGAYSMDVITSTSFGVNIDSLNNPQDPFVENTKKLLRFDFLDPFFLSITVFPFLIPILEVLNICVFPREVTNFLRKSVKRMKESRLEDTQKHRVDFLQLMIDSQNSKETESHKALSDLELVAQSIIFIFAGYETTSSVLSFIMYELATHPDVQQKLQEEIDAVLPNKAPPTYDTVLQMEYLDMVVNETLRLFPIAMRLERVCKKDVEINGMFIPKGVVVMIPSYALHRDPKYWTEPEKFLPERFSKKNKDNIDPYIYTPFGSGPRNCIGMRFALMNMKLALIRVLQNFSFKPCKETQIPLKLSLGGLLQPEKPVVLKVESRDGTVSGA
Cytochrome P450 3A7 (Homo sapiens), sequence (P24462 whole entry, looked up): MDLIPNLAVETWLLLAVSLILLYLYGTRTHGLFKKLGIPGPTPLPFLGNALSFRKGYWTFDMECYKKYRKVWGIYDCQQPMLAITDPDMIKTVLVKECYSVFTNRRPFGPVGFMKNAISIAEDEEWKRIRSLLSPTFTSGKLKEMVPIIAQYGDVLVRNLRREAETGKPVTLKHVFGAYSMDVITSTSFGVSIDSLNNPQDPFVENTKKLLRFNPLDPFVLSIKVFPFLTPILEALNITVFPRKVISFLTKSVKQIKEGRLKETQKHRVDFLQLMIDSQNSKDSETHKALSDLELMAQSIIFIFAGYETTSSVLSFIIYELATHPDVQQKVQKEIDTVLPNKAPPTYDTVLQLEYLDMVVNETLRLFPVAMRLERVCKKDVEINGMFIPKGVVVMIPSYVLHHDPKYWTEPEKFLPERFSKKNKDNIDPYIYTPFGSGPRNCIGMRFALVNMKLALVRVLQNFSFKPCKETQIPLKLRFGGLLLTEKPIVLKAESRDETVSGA

CCCC(=O)OCC
not listed: [17]
inactive: all other assays above

CC(C)=CCC/C(C)=C/CO
inactive: [2] | [3] | [4] | [17] | [6] | [9] | [10] | [12] | [13] | [16]

Cc1ccc(O)cc1
not listed: CYP2E1 (gene 1571) | CYP4A11 (gene 1579) | [1] | [5] | CYP3A5 (gene 1577) | [7] | [8] | [15]
inactive: all other assays above

CCC(C)(C)C(=O)O[C@H]1C[C@@H](C)C=C2C=C[C@H](C)[C@H](CC[C@@H]3C[C@@H](O)CC(=O)O3)[C@H]21
active: [6] 5.7 µM
not listed: CYP2E1 (gene 1571) | CYP4A11 (gene 1579) | [1] | [5] | CYP3A5 (gene 1577) | [7] | [8] | [17]
inactive: all other assays above

CN(C)c1ccc(N=NS(=O)(=O)O)cc1
active: CYP2E1 (gene 1571) 22 µM | [6] 50 µM | [7] 9.92 µM | [8] 2.51 µM | [12] 50 µM
not listed: CYP3A5 (gene 1577) | [17]
inactive: all other assays above

CCCCCCCCCCCCc1ccccc1
not listed: [17]
inactive: all other assays above

C1N2CN3CN1CN(C2)C3
not listed: [17]
inactive: all other assays above

CC(C)(O)c1coc(S(=O)(=O)NC(=O)Nc2c3c(cc4c2CCC4)CCC3)c1
active: CYP2E1 (gene 1571) 36.8 µM | [5] 10.5 µM | [8] 18.3 µM
not listed: [1] | [17]
inactive: all other assays above

Nc1nc2ncc(CNc3ccc(C(=O)N[C@@H](CCC(=O)O)C(=O)O)cc3)nc2c(=O)[nH]1
not listed: [15] | [17]
inactive: all other assays above

CC1=CC(=O)CC(C)(C)C1
not listed: [17]
inactive: all other assays above

CC[C@H]1CC[C@H](NCc2cc3c(cc2OC)[C@H]2C[C@H]2C(=O)N3C)[C@H](c2ccccc2)N1
active: CYP2E1 (gene 1571) 50 µM | CYP4A11 (gene 1579) 81.8 µM | [1] 14.2 µM | [2] 50 µM | [5] 8.34 µM | CYP3A5 (gene 1577) 50 µM | [7] 76.8 µM | [11] 50 µM
not listed: [17]
inactive: all other assays above

Source: PubChem BioAssay (EPA / NIEHS)
